Results reported in PubChem BioAssay (Tox21).
“And” between values parts separate entries of the source, which are not always exact repeats. Equal entries are not always repeated. Results filed as inconclusive are left out. Where a call stands in place of a potency, no number is given. The source made the active and inactive calls. Calls come from the whole dose curve; as a rule, active = well fitted activation curve with a large enough effect in the repeat runs; inconclusive = weak or mixed curves; inactive = no such curve, though single readings can be large or run the other way.

What follows are compounds tested against Nuclear receptor subfamily 1 group I member 2 (Homo sapiens) (UniProt O75469) (assay: Human pregnane X receptor (PXR) small molecule agonists, qHTS assay (AID 1346982; note: nearly all actives have a fitted effect of over 35% in size)). Conditions: PXR-Luc HepG2, CYP3A4 luciferase reporter, 24 h; series mostly up to 92.4 µM.
Outline: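 After plating in 5% charcoal-stripped FBS and a 5 hr rest, PXR-Luc HepG2 cells received compounds in DMSO. Following 24 hr at 37 C, ONE-Glo was added and light output read.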
Potency is the fitted concentration of half-maximal effect.

Chain of Nuclear receptor subfamily 1 group I member 2 (Homo sapiens) (O75469 whole entry, looked up): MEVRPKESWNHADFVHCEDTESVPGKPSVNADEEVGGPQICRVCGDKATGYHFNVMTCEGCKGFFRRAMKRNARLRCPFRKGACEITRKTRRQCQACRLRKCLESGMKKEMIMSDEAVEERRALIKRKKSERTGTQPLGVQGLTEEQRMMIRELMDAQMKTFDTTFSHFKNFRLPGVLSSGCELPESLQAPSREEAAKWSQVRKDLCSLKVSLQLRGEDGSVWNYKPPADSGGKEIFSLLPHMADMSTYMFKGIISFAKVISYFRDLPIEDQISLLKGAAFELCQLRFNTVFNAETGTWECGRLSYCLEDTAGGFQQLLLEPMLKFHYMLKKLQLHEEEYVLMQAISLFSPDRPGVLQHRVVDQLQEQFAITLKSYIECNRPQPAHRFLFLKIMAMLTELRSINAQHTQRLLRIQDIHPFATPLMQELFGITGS

SMILES	Potency
CC(C)c1cccc(C(C)C)c1N1C(=O)c2ccc(O)cc2C1=O	27.3 µM (active)
CCCCCCCC/C=C/CCCOC(C)=O	inactive
CCOC(=O)CC(C)O (configuration not stated)	inactive
CCCCCCC(C)OC(=O)COc1nc(F)c(Cl)c(N)c1Cl (configuration not stated)	inactive
CCc1ccc(O)c(C(C)(C)C)c1	inactive
CN1CCN(C2Cc3ccccc3Sc3ccc(Cl)cc32)CC1 (configuration not stated)	inactive
CCCCCCCC(OC)OC	inactive
CCCCCCCCCCCCCCNCCO	inactive
COc1ccc(C#N)cc1	inactive
CCN=C1C=CC(=C(c2ccc(N(CC)CC)cc2)c2ccc(N(CC)CC)cc2)c2ccccc21	0.0242 µM (active)
Cn1cnc2ncnc(N)c21	inactive
COc1cc(C=C2CCC/C(=C\c3ccc(O)c(OC)c3)C2=O)ccc1O	inactive
CC(=O)C=O	inactive
COc1ccc(-n2nc(CCC(=O)N(C)O)cc2-c2ccc(Cl)cc2)cc1	29.8 µM (active)
CC(C)(c1cc(Br)c(OCCO)c(Br)c1)c1cc(Br)c(OCCO)c(Br)c1	4.75 µM (active)
C/C=C/C(=O)Oc1c(CCCCCC(C)C)cc([N+](=O)[O-])cc1[N+](=O)[O-]	21.7 µM (active)

SMILES	Potency
O=C(O)CC(=O)O	inactive
Cc1c(C)n(Cc2ccccc2)c2ccc(C(=O)OCCN(C)C)cc12	7.5 µM (active)
CCOC(=O)C1=C(C)NC(C)=C(C(=O)OCC)C1c1ccccc1/C=C/C(=O)OC(C)(C)C	1.33 µM (active)
COc1ccccc1C=O	inactive
Cc1cccc(C)n1	inactive
CC(=O)OC(OC(C)=O)c1ccc([N+](=O)[O-])o1	24.8 µM (active)
CCCCOC(=O)C(C)CC (configuration not stated)	inactive
CSc1ccc2c(c1)N(CCC1CCCCN1C)c1ccccc1S2 (configuration not stated)	9.65 µM (active) and 5.96 µM (active)
Oc1cc2ccccc2cc1O	inactive
C[C@@H]1CC[C@H]2C(C)(C)[C@H]3C[C@@]12CC[C@@]3(C)O	inactive
CC(NCCC(c1ccccc1)c1ccccc1)c1ccccc1 (configuration not stated)	6.68 µM (active)
C/C=C/c1ccc(OC)c(OC)c1	inactive
CCCCCCCCCCOCC(O)CN (configuration not stated)	inactive
CCN(CC)CCOC(=O)C1(C2CCCCC2)CCCCC1	8.41 µM (active)
CCCCCCCOC(=O)c1ccc(O)cc1	61.1 µM (active)
CC(C(O)c1ccccc1)N(C)CCOC(c1ccccc1)c1ccccc1 (configuration not stated)	7.5 µM (active)
